Rows were chosen to be rich in hits. Some 1.2% of all compounds tested hit in one or more screens of this group.
CCT modulator = modulators of cytosolic chaperonin (CCT/TRiC) activity | activity change, % (no concentration beside the values), hits read low | purified chaperonin ATPase assay, HTRF ADP detection, 30 min | 360,000 tested, 0.3% active | AID 651819; in the data active = activity change below about -30%; note: % is set by controls: 0 for no effect and ±100 for the full control effect
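ATPase activity: ADP formed was measured by HTRF Transcreener (665/615 nm ratio) after 30 min at 37 deg C with 10 uM ATP. Compounds screened at one 76 uM concentration against 40 or 20 nM TRiC in Tris pH 7.4/KCl/MgCl2/DTT buffer.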
gsp antag = antagonizes gsp, the McCune-Albright syndrome mutation. AID 624288. 340,000 tested, 0.4% active. gsp-mutant cells, cAMP HTRF, 30 min. Potency, µM (top dose mostly 76.9 µM), without a hit: top-dose activity change, negative = inhibition, actives largely listed as inhibitors; calls by dose curve; cell line not stated here;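 note: intracellular cAMP measured with PDE inhibitor Ro 20-1724 present during compound exposure; potency is the fitted concentration of half-maximal effect; % is set by controls: 0 for no effect and ±100 for the full control effect; nearly all actives have a fitted effect of over 65% in size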
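HTRF cAMP read-out (cAMP-d2 plus anti-cAMP antibody-K in lysis buffer, 30 min RT). Before lysis, cells are exposed to compounds with […] for 30 min at 37C in DPBS containing Ca/Mg, BSA and Tween 20.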
uPA generation = cell surface uPA generation inhibition; cell surface uPA generation assay, qHTS; Potency, µM (top dose mostly 38.3 µM), inactives show at the highest dose activity change, negative = inhibition, usual class: inhibitors; 330,000 tested, 0.31% active; AID 540303; active = well fitted inhibition curve with a large enough effect; inconclusive = small, poorly fitted or top-dose-only effect; inactive = no such curve, though single readings can be large or run the other way; tested in mouse RAW 264.7 cells; note: potency is the fitted concentration of half-maximal effect; % is set by controls: 0 for no effect and ±100 for the full control effect; nearly all actives have a fitted effect of over 55% in size
TSHR antagonist = blocks TSH signaling through the human TSH receptor. AID 504810. 330,000 tested, 0.2% active. P16473. activity change, negative = inhibition, % at 11.5 µM. TSHR-expressing cells, TSH-stimulated cAMP HTRF, 2 h; active compounds read low;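 active = activity change below a set negative limit, meaning inhibition stronger than a set level, cut at about -70% in these data; inconclusive = activity change between two set negative limits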; note: % is set by controls: 0 for no effect and ±100 for the full control effect
Target sequence (P16473 whole entry, looked up): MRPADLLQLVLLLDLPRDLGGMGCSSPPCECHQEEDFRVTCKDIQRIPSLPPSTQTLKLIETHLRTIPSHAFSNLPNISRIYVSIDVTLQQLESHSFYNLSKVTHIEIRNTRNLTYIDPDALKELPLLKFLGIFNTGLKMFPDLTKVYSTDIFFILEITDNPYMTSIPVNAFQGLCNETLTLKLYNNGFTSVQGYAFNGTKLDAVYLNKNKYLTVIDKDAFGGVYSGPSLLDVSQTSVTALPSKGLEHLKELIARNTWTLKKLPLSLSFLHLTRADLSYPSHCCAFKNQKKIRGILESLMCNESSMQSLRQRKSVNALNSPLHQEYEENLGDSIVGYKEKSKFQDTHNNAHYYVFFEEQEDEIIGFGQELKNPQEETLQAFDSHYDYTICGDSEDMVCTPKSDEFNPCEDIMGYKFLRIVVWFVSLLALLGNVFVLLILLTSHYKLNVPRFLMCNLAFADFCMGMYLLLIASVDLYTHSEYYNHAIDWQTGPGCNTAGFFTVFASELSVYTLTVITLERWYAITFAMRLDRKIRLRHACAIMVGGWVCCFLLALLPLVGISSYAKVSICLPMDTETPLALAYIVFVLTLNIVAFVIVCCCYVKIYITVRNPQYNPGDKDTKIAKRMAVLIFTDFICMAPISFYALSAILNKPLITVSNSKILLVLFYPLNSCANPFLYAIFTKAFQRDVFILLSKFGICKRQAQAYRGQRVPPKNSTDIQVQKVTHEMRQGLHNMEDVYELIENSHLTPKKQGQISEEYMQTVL
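TSHR-expressing cells were treated with compounds, then stimulated with TSH at EC80 (4nM final) for 2 hours at 37 deg C. Cellular cAMP was measured by HTRF competition between lysate cAMP and cAMP-d2 for a cryptate-labelled anti-cAMP antibody.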
gsp agonist = gsp mutant agonism. 340,000 tested, 0.13% active. AID 624287. gsp mutant cells, cAMP HTRF, 30 min. Potency, µM (doses to about 76.9 µM), for inactives: top-dose activation (cAMP increase), actives largely listed as activators; active = well fitted activation curve with a large enough effect; inconclusive = small, poorly fitted or top-dose-only effect, or another doubt; inactive = no such curve, though single readings can be large or run the other way; cell line not stated here;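 note: phosphodiesterase inhibitor Ro 20-1724 added with compounds to block cAMP breakdown; potency is the fitted concentration of half-maximal effect; nearly all actives have a fitted effect of over 60% in size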
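Cells stably selected in G418 were plated at 2000/well, grown 16-24 hr, then given compounds in DMSO with the PDE inhibitor […] (300 uM solution added) for 30 min at 37C; cAMP was read by HTRF.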
Mm-Cpn inhibitor = blocks the Methanococcus maripaludis chaperonin Mm-Cpn; purified Mm-Cpn ATPase, ADP Transcreener TR-FRET; AID 504842; Potency, µM (highest dose often 76.9 µM), inactives show at the top dose activity, negative = inhibition, actives largely listed as inhibitors; 330,000 tested, 0.031% active; active = well fitted inhibition curve with a large enough effect; inconclusive = small, poorly fitted or top-dose-only effect; note: potency is the fitted concentration of half-maximal effect; % is set by controls: 0 for no effect and ±100 for the full control effect; nearly all actives have a fitted effect of over 80% in size
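ATPase turnover read by TR-FRET ADP competition (Eu cryptate antibody/ADP-d2, 665/590 nm): 10uM ATP final, 25nM Mm-CPN final, 30 min 37degC after 10-min compound preincubation, pH 7.4 Tris/KCl/MgCl2/DTT buffer.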
* = called active by the depositor; [ ] = another dose, or the depositor's remark.

What do the screens show for `Nc1c(C(=O)Nc2ccc(Cl)cc2)sc2nc(N3CCOCC3)c3c(c12)CCCC3`?
CCT modulator: -2; gsp antag: -2%; uPA generation: -1%; TSHR antagonist: -15; gsp agonist: 10µM*; Mm-Cpn inhibitor: -4%

What do the screens show for `COc1ccc(S(=O)(=O)N2CCN(c3ccccn3)CC2)c(OC)c1`?
CCT modulator: 0; gsp antag: 3%; uPA generation: 17%; TSHR antagonist: 8; gsp agonist: -30%; Mm-Cpn inhibitor: 0%

Results for Cc1ccc(-c2ccc(/C=N/N=C3/NC(=O)C(CC(=O)O)S3)o2)c([N+](=O)[O-])c1 (centres undefined) ?
CCT modulator: 0; gsp antag: 5%; uPA generation: 2%; TSHR antagonist: -72*; gsp agonist: -33%; Mm-Cpn inhibitor: -2%

How did C[C@H](NC(=O)c1nc[nH]c1C(=O)N[C@@H](CCCCNC(=O)OC(C)(C)C)C(=O)OC(C)(C)C)C(=O)OCc1ccccc1 do in these assays?
CCT modulator: 0; gsp antag: 1%; uPA generation: inconclusive; TSHR antagonist: -14; gsp agonist: -28%; Mm-Cpn inhibitor: -2%

Results for S=C1NC2=C(CCCC2=C2SCCS2)C(c2ccccc2)N1 (centres undefined) ?
CCT modulator: 1; uPA generation: -19%; TSHR antagonist: -1; gsp agonist: -3%[15.4 µM]; Mm-Cpn inhibitor: -3%

How did CN(C(=O)COc1ccccc1C(=O)NCCOc1ccccc1)c1ccccc1 do in these assays?
CCT modulator: -1; gsp antag: 35µM*; uPA generation: -10%; TSHR antagonist: -30; gsp agonist: -18%; Mm-Cpn inhibitor: 1%

What do the screens show for `CCOC(=O)c1ccccc1NC(=O)c1cncc(Br)c1`?
CCT modulator: -37*; gsp antag: 4%; uPA generation: -1%; TSHR antagonist: -4; gsp agonist: 21%[15.4 µM]; Mm-Cpn inhibitor: -18%

Results for O=c1cc(-c2ccc(O)c(O)c2)oc2c1ccc1ccccc12 ?
CCT modulator: -2; gsp antag: -17%; uPA generation: 2.5µM*; TSHR antagonist: 4; gsp agonist: 1%; Mm-Cpn inhibitor: 1%

Results for COc1cc(OC)c(C(=O)O/N=C(\N)c2ccccc2)cc1OC ?
CCT modulator: -2; gsp antag: 16%; uPA generation: inconclusive; TSHR antagonist: -10; gsp agonist: -20%; Mm-Cpn inhibitor: 1%

How did CC(=O)c1ccccc1NC(=O)CCNC(=O)c1ccco1 do in these assays?
CCT modulator: -2; gsp antag: 4%; uPA generation: 0%; TSHR antagonist: 6; gsp agonist: -13%[15.4 µM]; Mm-Cpn inhibitor: 1%

Results for COc1ccc(-c2csc(N3CCN(C(=O)c4ccccc4)CC3)n2)cc1 ?
CCT modulator: 0; gsp antag: 35µM*; TSHR antagonist: -17; gsp agonist: -32%; Mm-Cpn inhibitor: 0%

How did O=C(Nc1ccc2[nH]ccc2c1)c1ccccc1 do in these assays?
CCT modulator: 2; gsp antag: -6%; uPA generation: -8%; TSHR antagonist: -12; gsp agonist: -4%[15.4 µM]; Mm-Cpn inhibitor: -3%

What do the screens show for `O=C(Nc1ccc2c(c1)OCO2)NC1(C(F)(F)F)Oc2ccccc2O1`?
CCT modulator: -2; gsp antag: 0%; uPA generation: -11%; TSHR antagonist: -5; gsp agonist: 28%; Mm-Cpn inhibitor: 1%

How did O=c1[nH]ncc(N2CCCCCC2)c1Cl do in these assays?
CCT modulator: -3; gsp antag: 3%; uPA generation: -1%; TSHR antagonist: 4; gsp agonist: 15%; Mm-Cpn inhibitor: 1%

Results for Cc1ccccc1-c1nnn(Cc2cccc(S(=O)(=O)N3CCOCC3)c2)n1 ?
CCT modulator: 1; gsp antag: 35µM*; uPA generation: inconclusive; TSHR antagonist: 6; gsp agonist: 3%; Mm-Cpn inhibitor: 0%

How did Cc1cc(OCC(=O)OCC(=O)NCc2cccs2)ccc1Cl do in these assays?
CCT modulator: -33*; gsp antag: 3%; uPA generation: 3%; TSHR antagonist: -12; gsp agonist: -2%[15.4 µM]; Mm-Cpn inhibitor: 2%

What do the screens show for `O=[N+]([O-])c1ccc(Sc2cccc[n+]2[O-])c2nonc12`?
CCT modulator: -1; gsp antag: 35µM*; uPA generation: inconclusive; TSHR antagonist: -91*; gsp agonist: 11%[15.4 µM]; Mm-Cpn inhibitor: -26%

How did COc1cccc(C(=O)c2c[nH]c(C(=O)NCc3ccco3)c2)c1 do in these assays?
CCT modulator: -42*; gsp antag: -13%; uPA generation: -1%; TSHR antagonist: -14; gsp agonist: inconclusive; Mm-Cpn inhibitor: -1%

What do the screens show for `COc1cccc(-c2nnc(SC(C(=O)c3c[nH]c4ccccc34)c3ccccc3)n2C)c1` (centres undefined)?
CCT modulator: 1; gsp antag: inconclusive; uPA generation: 4%; TSHR antagonist: -14; gsp agonist: -4%[15.4 µM]; Mm-Cpn inhibitor: -3%

What do the screens show for `CCN1CCN(Cc2ccc(NC(=O)Nc3ccccc3Cl)cc2)CC1`?
CCT modulator: 1; gsp antag: -3%; uPA generation: 10µM*; TSHR antagonist: -4; gsp agonist: -18%; Mm-Cpn inhibitor: -29%

Results for CCn1cnc2c1c(=O)n(CC(=O)NCC(F)(F)F)c(=O)n2Cc1ccccc1 ?
CCT modulator: -2; gsp antag: 5%; uPA generation: 2%; TSHR antagonist: 0; gsp agonist: 12%; Mm-Cpn inhibitor: -4%

Results for O=c1c2oc3ccccc3c2[nH]c(=S)n1-c1ccccc1 ?
CCT modulator: 0; gsp antag: 12%; uPA generation: 0%; TSHR antagonist: 14; gsp agonist: 3.5µM*; Mm-Cpn inhibitor: -9%

How did CCOc1ccc(N(CC(=O)Nc2cccc(F)c2)S(=O)(=O)c2c(C)noc2C)cc1 do in these assays?
CCT modulator: -2; gsp antag: -1%; uPA generation: inconclusive; TSHR antagonist: 2; gsp agonist: -2%; Mm-Cpn inhibitor: 2%

How did O=C(NCC1COc2ccccc2O1)C1C2C=CC3(CN(Cc4cccs4)C(=O)C13)O2 (centres undefined) do in these assays?
CCT modulator: -1; gsp antag: -4%; uPA generation: -1%; TSHR antagonist: 8; gsp agonist: 17%; Mm-Cpn inhibitor: inconclusive

Results for O=C(Cc1ccccc1)N/N=C/c1cccnc1 ?
CCT modulator: 0; gsp antag: 10%; uPA generation: -1%; TSHR antagonist: -3; gsp agonist: -11%[15.4 µM]; Mm-Cpn inhibitor: 1%

Screening results as filed in PubChem.
